Measured values as given in PubChem BioAssay (EPA / NIEHS).
Active and inactive are the calls of the source. How the source made its calls: active means hit-call score of the fitted dose curve at least 0.9, where 1 is the maximum; inactive means score below 0.9.

The compounds below were run on Transforming growth factor beta 1 (TGFb1), TGFB1 (gene 7040) (assay: BSK_KF3CT_TGFb1: BioMAP Diversity Plus: KF3CT Assay for Transforming growth factor beta 1 (TGFb1) Biomarker Activity (AID 2283072)). Conditions: primary human keratinocytes with fibroblasts; actives raise or lower the signal.
Description: BSK_KF3CT is a cell-based, multiplexed-readout assay that uses keratinocytes and foreskin fibroblasts, a human skin primary cell co-culture, with measurements taken at 24 hours after chemical dosing in a 96-well plate.BSK_KF3CT_TGFb1 is an assay component measured in the BSK_KF3CT assay. It measures TGF-b1 antibody related to regulation of gene expression using ELISA technology.Data from the assay component BSK_KF3CT_TGFb1 was analyzed into 1 assay endpoint. This assay endpoint, BSK_KF3CT_TGFb1, was analyzed with bidirectional fitting relative to DMSO as the negative control and baseline of activity. Using a type of binding reporter, gain or loss-of-signal activity can be used to understand changes in the signaling as they relate to the gene TGFB1. Furthermore, this assay endpoint can be referred to as a primary readout, because this assay has produced multiple assay endpoints where this one serves a signaling function. To generalize the intended target to other relatable targets, this assay endpoint is annotated to the growth factor intended target family, where the subfamily is transforming growth factor beta.
The levels of cell surface (or secreted, indicated by the prefix "s") biomarker endpoints were measured by ELISA. Overt cytotoxicity to cells in confluent adherent cultures (all systems other than the BT system) was assessed by measuring total protein levels using sulforhodamine B (SRB) staining in parallel cultures at the time of biomarker measurements, indicated as SRB endpoints. For proliferation assays for adherent cell types, individual cell types are cultured at sub-confluence and relative cell numbers quantified by SRB staining at time points optimized for each system (48 h: 3C and CASM3C systems; 72 h: BT and HDF3CGF systems; 96 h: SAg system). SRB was performed by staining cells with 0.1% SRB after fixation with 10% TCA and reading wells at 560 nm.Viability and proliferation of PBMC (T cells) was quantified by Alamar Blue reduction for the SAg and BT systems. For PBMC viability (referred to as PBMC Cytotoxicity within the assay endpoint names), cells were plated (75,000/well in a 96-well plate) and then chemical samples added for 1 h before addition of activators, SEB and TSST-1 (20 ng/mL final concentration each). Cells were incubated for 90 h. Then, Alamar Blue (20 uL/well) (Invitrogen, Cat DAL1100) was added for 6 h, and the plates were read with a fluorescence microplate reader at 546/580 nm (excitation/emission). For PBMC proliferation, cells were plated and activated as above but incubated for only 16 h prior to addition of Alamar Blue. Plates were read after 6 h.

Row | SMILES | outcome | AC50
1 | O=C(c1ccc(O)cc1O)c1ccc(O)cc1O | inactive | –
2 | CCOC(=O)C(C)Oc1ccc(Oc2cnc3cc(Cl)ccc3n2)cc1 (stereo not given) | inactive | –
3 | CCOC(=O)[C@H](C)Oc1ccc(Oc2nc3ccc(Cl)cc3o2)cc1 | inactive | –
4 | S=C([S-])NCCNC(=S)[S-].[Mn+2] | inactive | –
5 | CCN(CC)C(=O)c1cccc(C)c1 | inactive | –
6 | O=C(c1ccccc1)C1CCCCC1 | inactive | –
7 | CCCCCCC(C)OC(=O)COc1nc(F)c(Cl)c(N)c1Cl (stereo not given) | – | 31.3 µM (active)
8 | CSC(=O)c1cccc2nnsc12 | inactive | –
9 | CCCN(CCC)C(=O)SCC | inactive | –
10 | c1ccc2[nH]c(-c3cscn3)nc2c1 | inactive | –
11 | Cc1nn(C)c(Oc2ccccc2)c1C=NOCc1ccc(C(=O)OC(C)(C)C)cc1 | inactive | –
12 | O=C(O)C1(C(=O)Nc2ccc(Cl)cc2Cl)CC1 | inactive | –
13 | CCC(C)OC(=O)N1CCCCC1CCO (stereo not given) | inactive | –
14 | CCOC(=O)C(C)Oc1ccc(Oc2nc3ccc(Cl)cc3o2)cc1 (stereo not given) | inactive | –
15 | C=CCOC(Cn1ccnc1)c1ccc(Cl)cc1Cl (stereo not given) | inactive | –
16 | CCOC(=O)c1ccc(O)cc1 | inactive | –
17 | CC1(C)C(C=C(Cl)Cl)C1C(=O)OCc1cccc(Oc2ccccc2)c1 (stereo not given) | inactive | –
18 | CCOC(=O)NCCOc1ccc(Oc2ccccc2)cc1 | inactive | –
19 | c1ccc(Nc2ccccc2)cc1 | inactive | –
20 | CCCOC(=O)c1ccc(C(=O)OCCC)nc1 | inactive | –

Row | SMILES | outcome | AC50
21 | CCCCC(CC)CN1C(=O)C2C3C=CC(C3)C2C1=O (stereo not given) | inactive | –
22 | O=C(Nc1ccc([N+](=O)[O-])cc1Cl)c1cc(Cl)ccc1O | inactive | –
23 | O=C(O)c1ccccc1 | inactive | –
24 | CC(C)(C)[C@@H](O)[C@@H](Cc1ccc(Cl)cc1)n1cncn1 | inactive | –
25 | S=C(S)NCCNC(=S)S.[Mn+2].[S-]C([S-])=NCCN=C([S-])[S-].[Zn+2] | inactive | –
26 | COCCO | inactive | –
27 | COC(=O)c1c(Cl)nn(C)c1S(=O)(=O)NC(=O)Nc1nc(OC)cc(OC)n1 | inactive | –
28 | Oc1ccc(C(c2ccc(O)cc2)C(Cl)(Cl)Cl)cc1 | inactive | –
29 | COc1nc(C)nc(NC(=O)NS(=O)(=O)c2ccccc2OCCCl)n1 | inactive | –
30 | CC(C)(c1ccc(O)cc1)c1ccc(O)cc1 | inactive | –
31 | CCSC(=O)N(CC(C)C)CC(C)C | inactive | –
32 | COC(=O)c1ccc(CNS(C)(=O)=O)cc1S(=O)(=O)NC(=O)Nc1nc(OC)cc(OC)n1 | inactive | –
33 | CCCCCOC(=O)COc1cc(N2C(=O)C3=C(CCCC3)C2=O)c(F)cc1Cl | inactive | –
34 | CCCOC(=O)NCCCN(C)C | inactive | –
35 | COc1c(Cl)ccc(Cl)c1C(=O)O | inactive | –
36 | CCCN(CCC)c1c([N+](=O)[O-])cc(C(F)(F)F)c(N)c1[N+](=O)[O-] | – | 32.1 µM (active)
37 | CCC(O)=C1C(=O)CC(C(=O)O)CC1=O (stereo not given) | inactive | –
38 | COC(=O)c1ccc(I)cc1S(=O)(=O)NC(=O)Nc1nc(C)nc(OC)n1 | inactive | –
39 | CCN(Cc1c(F)cccc1Cl)c1c([N+](=O)[O-])cc(C(F)(F)F)cc1[N+](=O)[O-] | inactive | –
40 | CN(C)C(=O)Nc1ccc(Cl)c(Cl)c1 | inactive | –
